Bioassay records as filed in PubChem.
Hits are enriched below; roughly 6.2% of the tested compounds scored in any of these assays.
HT1080 IDH1KD tx = kills HT-1080 cells with IDH1 knockdown. HT-1080 IDH1 knockdown viability, ATP luminescence, 48 h. Potency, µM (titrated, usually from 46.1 µM), inactives show at the top dose activity, negative = toxicity, usual class: cytotoxic. actives 2% (n = 360,000);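 note: 0% = DMSO wells and -100% = cell-free medium wells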
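Using the IDH1-knockdown HT-1080 line run in the same batch and compound series as the NT line, viability after 48 h at 37 °C was determined by CellTiter-Glo luminescence and expressed as % activity.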
KB-V1 MDR tox = kills drug-selected multidrug resistant KB-V1 cells; KB-V1 MDR cells viability, CellTiter-Glo, 72 h; Potency, µM (highest dose often 46.1 µM), usual class: cytotoxic; actives 3.4% (n = 400,000); note: % is set by controls: 0 for no effect and ±100 for the full control effect; nearly all actives have a fitted effect of over 60% in size
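KB-V1 MDR subline cells in DMEM (phenol-red free, 10% FBS) exposed to compounds in qHTS concentration series for 72 h at 37 degrees C. Viability read by CellTiter-Glo luminescence; concentration-effect curves fitted after normalization and correction.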
KB-3-1 tox = KB-3-1 parental cell cytotoxicity; KB-3-1 viability, CellTiter-Glo ATP luminescence, 72 h; Potency, µM (titrated, usually from 46.1 µM), most hits filed as cytotoxic; actives 1.4% (n = 400,000); AID 1347075; note: % is set by controls: 0 for no effect and ±100 for the full control effect; nearly all actives have a fitted effect of over 60% in size
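72 h, 37 °C compound treatment of KB-3-1 parental cells; CellTiter-Glo added, 10 min, luminescence read. Data corrected against DMSO-only plates and normalized before curve fitting.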
HT1080NT lethal = kills 2HG-producing HT-1080-NT fibrosarcoma cells; HT-1080-NT fibrosarcoma viability, CellTiter-Glo ATP luminescence, 48 h; Potency, µM (top dose mostly 46.1 µM), without a hit: top-dose activity, negative = less viability, most hits filed as cytotoxic; actives 1.6% (n = 360,000);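 note: NT is the 2HG producing partner of a matched IDH1 knockdown line; 0% = DMSO-treated cells and -100% = media-only wells without cells; nearly all actives have a fitted effect of over 55% in size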
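750 cells/well, RPMI + 5% FBS; 2 h settle, compound pin-transfer, 48 h at 37 degrees C. CellTiter-Glo 10 min RT, luminescence. Normalized to DMSO and media-only wells.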
ATXN2 expr inh = reduces ATXN2 reporter expression in HEK-293 cells. HEK-293 ATXN2-luciferase reporter, luminescence, 24 h. actives 0.72% (n = 360,000). AID 1745845. Potency, µM (top dose mostly 57 µM), for the others: at the top dose activity change, negative = inhibition, usual class: inhibitors; note: % is set by controls: 0 for no effect and ±100 for the full control effect; nearly all actives have a fitted effect of over 55% in size
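qHTS (up to 57 uM final) was run with 24 h compound exposure of reporter cells at 37 °C. Each well was multiplexed: SteadyGlo luminescence measured ATXN2-luciferase expression after a fluorogenic Gly-Phe-AFC viability readout (25 uM final).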
S2 tox = cell viability loss in ATXN counter-screen | S2 cells (HEK-293 line with an ATXN2-luciferase reporter) viability, CellTiter-Fluor protease fluorescence, 24 h | Potency, µM (top dose mostly 56.7 µM), hits mostly cytotoxic | AID 651635 | actives 0.49% (n = 400,000); note: nearly all actives have a fitted effect of over 40% in size
* = called active by the depositor; i = inactive; ? = inconclusive; . = no result shown; [ ] = dose if it differs, or a comment. Calls come from the whole dose curve; as a rule, active = well fitted curve in the direction sought with a large enough effect; inconclusive = small, poorly fitted or top-dose-only effect, or another doubt; inactive = no such curve, though single readings can be large; an effect the other way counts as inactive or inconclusive. Potency is the fitted concentration of half-maximal effect.

SMILES | HT1080 IDH1KD tx | KB-V1 MDR tox | KB-3-1 tox | HT1080NT lethal | ATXN2 expr inh | S2 tox
CN(C1CCc2c(c3ccccc3n2CC(=O)O)C1)S(=O)(=O)c1ccc(F)cc1 (configuration not stated) | . | . | . | . | -9% | .
C(=N\Nc1ccc2ccccc2n1)/c1ccc2c(c1)OCCO2 | -8% | 18µM* | i | -8% | ? | ?
COc1ccc(C)cc1Nc1n[n+](-c2ccccc2)c(-c2ccc(SC)cc2)s1 | 18µM* | ? | ? | ? | -10% | i
Cn1cc([N+](=O)[O-])c(C(=O)NCc2cc3cc(Cl)ccc3[nH]2)n1 | 17% | i | 9.2µM* | 1% | 1% | i
O=c1c2ccccc2nc2c3ccccc3c3nncn3n12 | -1% | 7.3µM* | ? | 7% | 9% | i
COC(=O)C1CCN(Cc2ccc3c(c2)CN(C(=O)c2cc(C4CC4)on2)CCO3)CC1 | . | . | . | . | . | i
COCCn1c(C)cc(C(=O)CSc2nnnn2C2CCCC2)c1C | -1% | . | . | 8% | 14µM* | i
Cn1c2ccccc2c2nnc(SCCOc3ccccc3)nc21 | . | i | ? | . | . | .
C[C@@H]1CN([C@H](C)CO)S(=O)(=O)c2ccc(Br)cc2O[C@H]1CN(C)C(=O)C1CCCCC1 | -11% | i | ? | -12% | ? | ?
CC1=CC(=O)C(C(C)C)=C/C1=C(\c1cc(C(C)C)c(OP(=O)(O)O)cc1C)c1ccccc1C(=O)O | 23µM* | ? | 16µM* | ? | -9% | i
O=C(OCCOc1ccc(Cl)cc1)c1cc(S(=O)(=O)N2CCCCC2)ccc1N1CCOCC1 | ? | ? | ? | -19% | . | ?
COc1cc(C2(c3ccc(O)c(OC)c3)C(=O)Nc3c(C)cc(Br)cc32)ccc1O | ? | i | i | ? | -38% | ?
Cc1ccc(NC(=O)C2CCCN2C(=O)Oc2ccccc2)cc1C (configuration not stated) | -3% | 15µM* | i | -1% | -4% | i
O=C(Nc1ccc(Cl)c(S(=O)(=O)N2CCOCC2)c1)c1ccc(OCC2CCCO2)cc1 (configuration not stated) | 26µM* | i | ? | 18µM* | ? | .
COc1cc(=O)n2c(c1C(=O)N(C)Cc1nonc1C)CCN(Cc1ccccc1F)CC2 | . | . | . | . | . | i
COc1ccc(CNc2oc(COc3ccccc3)nc2C#N)cc1 | -20% | 18µM* | i | -13% | 21% | i
COc1cc(C(=O)NCCC(C)C)ccc1OCc1ccc(Cl)cc1Cl | -6% | 15µM* | ? | -6% | 12% | i
COc1cccc(CN2C(=O)C3(SCC(=O)N3c3ccc(C(C)C)cc3)c3ccccc32)c1 (configuration not stated) | . | 18µM* | ? | . | 0% | i
CC(=O)Nc1cc(-c2ccc(N3CCN(C)CC3)cc2)cn2c(-c3ccccc3)cnc12 | 21µM* | i | i | ? | ? | ?
O=c1[nH]c(C2CCN(S(=O)(=O)c3ccc4c(c3)OCCO4)CC2)nc2c1nnn2Cc1cccc(F)c1 | -12% | i | i | -9% | -11% | i
COc1ccc(OC)c(C2C=C(c3ccc(C)c(C)c3)Nc3nnnn32)c1 (configuration not stated) | ? | 6.5µM* | 6.5µM* | ? | -28% | i
CC1=NN(c2cccc(C(=O)O)c2)C(=O)/C1=C\C=C\c1ccco1 | 0% | i | i | 4% | 7% | ?
O=C(Nc1nc2ccccc2[nH]1)C1CCCO1 (configuration not stated) | 3%[9.24 µM] | i | i | -7% | 25% | i
Cc1cc(C)c(C)c(OCCOCCNCc2ccccc2)c1 | -10% | 15µM* | i | -17% | -24% | i
COc1cc2c(NC3CCN(C)CC3)nc(N3CCCN(C)CC3)nc2cc1O | 10% | . | . | -2% | . | .
SMILES | HT1080 IDH1KD tx | KB-V1 MDR tox | KB-3-1 tox | HT1080NT lethal | ATXN2 expr inh | S2 tox
CC(NC(=O)CSc1nc(C2CC2)n(-c2ccccc2)n1)c1ccco1 (configuration not stated) | 3% | 13µM* | i | 0% | 5% | i
Cc1cc(S(=O)(=O)N2CCCCC2CCNC(=O)C(=O)NCC2CCCO2)ccc1F (configuration not stated) | 8% | 2.6µM* | i | 1% | -8% | i
O=C(C#Cc1ccccc1)c1ccco1 | 6.5µM* | i | ? | 12µM* | ? | ?
O=C(NC(Sc1ccc(Cl)cc1)C(=O)O)c1ccccc1 (configuration not stated) | -15% | i | i | -3% | . | i
Nc1cc(=O)n(Cc2ccco2)c(=S)[nH]1 | 0% | i | i | 7% | . | i
Fc1ccccc1-c1nc(NCc2ccco2)c2ccccc2n1 | -9% | i | i | -10% | . | i
Cc1ccc(C(=O)COC(=O)c2cc(=O)[nH]c3ccccc23)cc1 | 1% | i | i | 18% | 22% | i
O=C(NCCc1cccc(Cl)c1)c1ccc(Cl)c([N+](=O)[O-])c1 | -12% | i | i | ? | -5% | i
O=C(NCc1ccccc1Cl)c1ccc(CSCc2ccccc2Cl)o1 | . | i | i | . | . | .
O=C(/C=C/c1cccnc1)Nc1cccc([S+](=O)([O-])Nc2ccccc2F)c1 | . | i | i | . | . | .
COc1cc(C(O)c2nc(-c3cccc4cccnc34)cs2)ccc1F (configuration not stated) | 5% | i | i | -2% | 5% | i
COc1ccc(OC)c(CNC(=O)Nc2cn(CC(C)C)c(=O)c3ccccc23)c1 | . | i | i | . | -5% | i
Clc1ccc(-n2nnnc2-c2cnc(-c3ccncc3)nc2-c2cccs2)cc1 | -19% | ? | ? | -16% | -11% | i
CCCCOC(=O)c1ccc(NC(=O)c2cc(-c3cccs3)on2)cc1 | . | i | i | . | 11% | i
CCN(CC)S(=O)(=O)c1ccc(N2CCOCC2)c(NC(=O)c2cccc3c(=O)c(C)c(-c4ccccc4)oc23)c1 | 2% | 21µM* | i | -19% | . | i
CCCCN(C)S(=O)(=O)c1ccc(C(=O)N(CCN(C)C)c2nc3ccc(C)cc3s2)cc1 | -6% | i | i | -7% | . | i
O=C(COC(=O)c1c(F)cccc1Cl)NCC1CCCCC1 | -2% | i | i | -4% | 42% | i
COc1ccc2nc(SCC(=O)N(C)C3CCCCC3)c(C#N)cc2c1 | -1% | 15µM* | i | 9% | -5% | i
